The campaign covered roughly 320,000 compounds. About 9,100 (2.8%) were called active. A call without a number means that no potency is given here. About 3% were inconclusive and are not listed. Calls come from the whole dose curve; as a rule, active = well fitted activation curve with a large enough effect; inconclusive = small, poorly fitted or top-dose-only effect; inactive = no such curve, though single readings can be large or run the other way. For the sample, actives were picked, then their nearest neighbours and some compounds at random.
Potency is the fitted concentration of half-maximal effect.

The test can be described thus: qHTS Assay for Rab9 Promoter Activators. Note: nearly all actives have a fitted effect of over 60% in size. To be noted: Huh7 Rab9 promoter-luciferase reporter, luminescence, 24 h; series mostly up to 9.22 µM. In a few lines:
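Rab9 promoter-driven luciferase in stably transfected Huh7 cells; 1500 cells/well rested 2 h, exposed to compound in DMSO for 24 h at 37 °C, 5% CO2. Luminescence read 10 min after adding luciferase reagent at ambient temperature.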
Background: In qHTS, concentration-response curves come from the screen itself.
Consider `CC(Oc1ccc(Br)cc1)C(=O)NC1CCCCCC1` (configuration not stated), for which the Potency result was “inactive”.
Next, `O=C(CCCc1ccccc1)NCc1ccccc1`: “inactive”.
Next, `Cc1cc(NC(=O)c2ccco2)c(=O)n(Cc2c(F)cccc2Cl)c1`: “inactive”; `CN(C)S(=O)(=O)c1ccc2oc(SCC(=O)Nc3ccccc3F)nc2c1`: 1.41 µM (active); `CCOc1ccc(NC(=S)N2CCC(NC(=O)c3ccccc3)CC2)cc1`: “inactive”.
With `CCOC(=O)[C@H]1[C@H]2COc3ccc(C)cc3[C@@H]2N2C(=O)CN(Cc3ccc(F)cc3)C(=O)[C@@]12C` the entry was “inactive”; with `COc1ccc(C(=O)COC(=O)c2ccc([N+](=O)[O-])s2)cc1OC`, “inactive”.
Turning to `CCCC(=O)Nc1ccc2c(c1)nc(CCNC(=O)c1ccco1)n2C`, the Potency entry was “inactive”.
Next, `CCN(CC(=O)Nc1ccccc1C(F)(F)F)C(=O)C1CCN(C(=O)Nc2ccccc2)CC1`: “inactive”; `O=c1c(Cl)c(NC2CC2)cnn1-c1ccccc1`: “inactive”; `Cc1cccc(-c2noc(-c3ccc(F)cc3)n2)c1`: 0.224 µM (active).
With `CC(C)N(C(=O)CN1CCN(S(=O)(=O)c2ccc(Br)s2)CC1)C(C)C` the entry was “inactive”; with `O=C(CN(C(=O)CCC(=O)Nc1nccs1)c1ccc(F)cc1)NCc1ccc2c(c1)OCO2`, “inactive”; with `O=[N+]([O-])c1ccc2nc(-c3ccccn3)[nH]c2c1`, 2.51 µM (active).
For `CCOc1ccc(OCc2cccc(C(=O)N(CC)CC)c2)cc1`, the Potency was 0.141 µM (active).
For the compound `COc1ccc(F)cc1C(=O)COC(=O)c1n[nH]c(=O)c2ccccc12`, the Potency result is “inactive”.
`CC(=O)c1ccc(N2CCN(C(=O)c3ccc(Cl)c(S(=O)(=O)NC4CC4)c3)CC2)c(F)c1`: the Potency result was “inactive”.
Next, `O=C(/C=C\c1ccc2c(c1)OCO2)NC1(C(=O)Nc2ccc3c(c2)OCCO3)CCCCC1`: “inactive”; `CCN(C(=O)CSc1nc(N)cc(=O)[nH]1)C1CCS(=O)(=O)C1` (configuration not stated): “inactive”.
Turning to `Cc1ccc(C(=O)Cn2cccn2)cc1`, the Potency result is “inactive”.
Next, `COc1ccc(S(=O)(=O)N2CCOCC2)cc1NC(=O)c1ccc(OCC(C)C)c(OC)c1`: “inactive”; `CC1(C(=O)OCC(=O)Nc2ncc(Cl)cc2Cl)CC1(Cl)Cl` (configuration not stated): “inactive”; `COc1ccccc1C(=O)Nc1ccc(OCC(=O)N2CCCCC2)cc1`: “inactive”.
On to `CCC(=O)NC(=S)Nc1ccc(NC(=O)c2ccco2)c(Cl)c1`, for which the Potency result is “inactive”.
Next, `O=C(CCNC(=O)c1ccccc1Cl)NCc1ccco1`: “inactive”; `Cc1cc(C)nc(N2CCC(C(=O)Nc3ccc4c(c3)OCCO4)CC2)n1`: “inactive”; `COc1cccc(OCCOc2cccc(/C=N/n3cnnc3)c2)c1`: 2.82 µM (active).
On to `COc1ccc(CN2C(=O)C(C)S/C2=N/N=C/c2ccco2)cc1` (configuration not stated), for which the Potency was 2.82 µM (active).
On to `COc1cc(/C=N/N2CCN(c3ccccc3)CC2)ccc1OC(C)=O`, for which the Potency entry is “inactive”.
Take `CC(NC(=O)COC(=O)c1cc(=O)[nH]c2ccccc12)c1ccccc1` (configuration not stated): the Potency result is “inactive”.
With `COc1cccc(C(=O)N/N=C(\C)c2cccc(NC(=O)c3ccc(F)cc3)c2)c1OC`, the Potency result is “inactive”.
As to `COc1ccc(C(=O)NCCSc2ccccc2C)cc1`, the Potency is 0.794 µM (active).
Next, `Cc1nnc(SCc2nc3ccccc3nc2C)s1`: “inactive”; `COC(=O)[C@]1(C)CCC[C@@]2(C)C3CC[C@]4(OC(C)=O)C[C@@]3(CCC21)CC4=NO` (some centres not stated): “inactive”; `Cc1ccc(NC(=O)CCNC(=O)c2ccc([N+](=O)[O-])cc2)cc1S(=O)(=O)N1CCOCC1`: “inactive”.
Regarding `CCOc1ccc(C(=O)Nc2ccncc2)cc1`, the Potency result was “inactive”.
With `CCn1nc(C(=O)Nc2ccc(N3CCOCC3)cc2)c2ccccc2c1=O`, the Potency entry is “inactive”.
As for `O=S(=O)(Nc1cc(Cl)ccc1N1CCOCC1)c1ccccc1Cl`, the Potency entry was “inactive”.
Next, `CC(=O)Nc1ccc(/C=C/C(=O)c2ccccc2)cc1`: 3.98 µM (active); `Cc1cc(C)nc(Nc2ncn[nH]2)n1`: “inactive”; `CCCCc1ccc(NC(=S)NCCCN2CCOCC2)cc1`: “inactive”.
With `Nc1nnc(SCC(=O)NCC(=O)Nc2ccc(F)c(F)c2F)s1` the entry was “inactive”; with `COC(=O)C1CCN(C(=O)c2cc(=O)[nH]c3ccccc23)CC1`, “inactive”.
Consider `COc1ccc(-c2csc(Nc3ccccn3)n2)cc1`, for which the Potency is 0.282 µM (active).
On to `CCN(CC)c1nc(-c2ccccc2)cc(C(F)(F)F)c1C#N`, for which the Potency result was “inactive”.
Consider `O=C(C[n+]1cc(Br)cc2ccccc21)c1ccc(F)cc1`, for which the Potency result is “inactive”.
Next, `O=C(CCCCO)c1ccc(O)c(Cl)c1`: “inactive”.
Regarding `O=C(CCNC(=O)c1ccc([N+](=O)[O-])cc1)NC1CCCCC1`, the Potency result is “inactive”.
With `CCOC(=O)c1ccc(NC(=O)C2CC(=O)N(c3ccc4c(c3)OCCO4)C2)cc1` (configuration not stated) the entry was “inactive”.
With `CC1CCN(S(=O)(=O)c2ccc3c(c2)n(C)c(=O)n3C)CC1` the entry was “inactive”; with `O=C(Nc1ccccc1N1CCOCC1)c1csc2c1CCCC2`, “inactive”.
Next, `Cc1cccc(NC(=O)c2ccc3nsnc3c2)c1C`: “inactive”; `CC(=O)Nc1cccc(C(=O)OCC(=O)NCc2cc(C)c(O)c(C)c2)c1`: “inactive”; `Cc1ccc(C(=O)NNC(=O)c2cc3cc4ccccc4nc3s2)cc1`: “inactive”.
Regarding `Cc1cccc(S(=O)(=O)CC(=O)Nc2nc(-c3ccccc3)cs2)c1`, the Potency result was “inactive”.
On to `CCS(=O)(=O)Nc1cccc(-c2cc(-c3ccccc3)c3cc(C)ccc3n2)c1`, for which the Potency entry was “inactive”.
With `CCN(CC(=O)Nc1ccc(C)c(S(=O)(=O)N(C)C)c1)Cc1ccccc1` the entry was “inactive”; with `CC1(C)CC(=O)C=C(c2ccc(Cl)c(C(F)(F)F)c2)C1`, “inactive”.
Take `COc1ccc(-c2cc(C(=O)N3CCN(c4ccc(F)cc4)CC3)no2)cc1`: the Potency result is “inactive”.
Next, `COc1cccc(NC(=O)c2cc(S(=O)(=O)N3CCc4ccccc43)cn2C)c1`: “inactive”.
Next, `O=C(NCCc1ccc(F)cc1)c1ccc2nccnc2c1`: 1.12 µM (active).
For `COc1ccc(-c2noc(-c3ccc(C)cc3)n2)cc1`, the Potency was 2 µM (active).
With `C=CC(=O)OCCOCCOCCOCCOC(=O)C=C` the entry was “inactive”; with `COc1ccc(/C(O)=C2/C(=O)C(=O)N(c3nc(C)c(C)s3)C2c2ccco2)cc1` (configuration not stated), “inactive”.
Next, `CCOc1ncccc1C(=O)OCC(=O)Nc1cccc(S(=O)(=O)N2CCCCCC2)c1`: “inactive”.
With `Cc1cc(C(=O)COC(=O)CNC(=O)c2ccc(F)cc2)c(C)n1Cc1ccco1` the figure was 3.16 µM (active); with `CCN(c1ccccc1)S(=O)(=O)c1ccc(OCC(=O)N2CCCC2)cc1`, “inactive”.

For the origin of these results see PubChem BioAssay AID485297 (National Center for Advancing Translational Sciences (NCATS), 2010).
